# In the library only some 1.4% were active in any assay of this set; here they are far more common.
# ASM inhibitor = Inhibitors of Secretory Acid Sphingomyelinase (S-ASM): qHTS; 340,000 tested, 0.006% active; AID 504937, 2011; Potency, µM (top dose mostly 57.5 µM), without a hit: at the top dose activity change, negative = inhibition, hits mostly inhibitors; placental ASM, HMU-PC fluorogenic substrate, 60 min; Sphingomyelin phosphodiesterase (Homo sapiens), P17405; note: potency is the fitted concentration of half-maximal effect
# Target sequence (P17405 47-631 limits assumed): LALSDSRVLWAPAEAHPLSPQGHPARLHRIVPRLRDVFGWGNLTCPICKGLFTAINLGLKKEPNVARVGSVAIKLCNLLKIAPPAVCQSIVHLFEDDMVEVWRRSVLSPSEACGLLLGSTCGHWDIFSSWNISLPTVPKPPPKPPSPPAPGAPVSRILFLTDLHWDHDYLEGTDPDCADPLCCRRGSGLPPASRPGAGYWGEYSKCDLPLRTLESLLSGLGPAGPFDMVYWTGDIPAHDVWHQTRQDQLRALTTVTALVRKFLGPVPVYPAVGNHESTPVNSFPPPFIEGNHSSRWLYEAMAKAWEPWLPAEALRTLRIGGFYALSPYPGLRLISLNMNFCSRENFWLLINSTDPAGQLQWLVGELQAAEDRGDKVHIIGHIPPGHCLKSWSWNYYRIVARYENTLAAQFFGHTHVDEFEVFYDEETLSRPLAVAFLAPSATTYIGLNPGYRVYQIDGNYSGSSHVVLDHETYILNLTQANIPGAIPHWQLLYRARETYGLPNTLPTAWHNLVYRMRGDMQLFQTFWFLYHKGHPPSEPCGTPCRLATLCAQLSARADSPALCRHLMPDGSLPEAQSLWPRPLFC
#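 Human placenta-derived ASM preincubated with compound 10 min at room temperature, then reacted with 9 uM (final) fluorogenic HMU-PC substrate for 60 min at 37 C. Stop solution raises pH to 10; fluorescence read at Ex 386/Em 447 nm.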
# PINK1 modulator = A Quantitative High throughput Screen to Identify Chemical Modulators of PINK1 Expression | PINK1 immunofluorescence, high-content cytometry, 24 h | Potency, µM (top dose mostly 76.6 µM), inactives show at the highest dose activation (PINK1 increase), most hits filed as activators | 410,000 tested, 0.2% active | AID 624263, 2012; active = well fitted activation curve with a large enough effect; inconclusive = small, poorly fitted or top-dose-only effect; cell line not stated here; note: potency is the fitted concentration of half-maximal effect; % of control where 0% means no effect; nearly all actives have a fitted effect of over 65% in size
#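 PINK1 protein, normally rapidly degraded, was detected by immunofluorescence after 24 hour compound treatment of a stable cell line. Titration data (5 concentrations) came from laser-scanning cytometry, with CCCP-treated wells as controls.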
# ALOX12 inh = Primary qHTS assay for inhibitors of human arachidonate 12S-lipoxygenase (ALOX12): Round 2; Polyunsaturated fatty acid lipoxygenase ALOX12 (Homo sapiens), P18054; purified 12hLO, xylenol orange hydroperoxide absorbance; Potency, µM (series often up to 108 µM), inactives show at the highest dose activity change, negative = inhibition, hits mostly inhibitors; 580,000 tested, 1.1% active; AID 1671190, 2021; note: potency is the fitted concentration of half-maximal effect; % is set by controls: 0 for no effect and ±100 for the full control effect
#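 Hydroperoxide product was detected by ferrous iron/xylenol orange as the 573 to 405 nm absorbance ratio. Arachidonic acid at 40 uM (final) was turned over for 30 min at room temperature by 150 nM human 12hLO, pH 7.0 Hepes buffer, after 15 min compound preincubation.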
# CCT chaperon mod = High-Throughput Screening for Modulators of Cytosolic Chaperonin Activity. purified chaperonin ATPase assay, HTRF ADP detection, 30 min. activity change, % (test concentration not listed), hits read low. 360,000 tested, 0.3% active; in the data active = activity change below about -30%; note: % is set by controls: 0 for no effect and ±100 for the full control effect
#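 TRiC (40 or 20 nM final, by batch activity) in 30 mM Tris pH 7.4, 100 mM KCl, 5 mM MgCl2, 1 mM DTT was treated with compound at 76 uM single dose, then 10 uM ATP, 30 min at 37 °C. ADP was read by HTRF Transcreener.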
# p53 reactivator = qHTS assay for re-activators of p53 using a Luc reporter; Potency, µM (top dose mostly 92.2 µM), without a hit: at the top dose activity change, positive = activation, most hits filed as activators; 320,000 tested, 0.063% active; AID 504706, 2011; H1299 p53-A138V BP100-luciferase reporter, luminescence, 24 h; note: potency is the fitted concentration of half-maximal effect; % of control where 0% means no effect; nearly all actives have a fitted effect of over 45% in size
#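 H1299 (p53-null), stable ts p53-A138V + BP100-Luc; 1000 cells/well, Opti-MEM/10% FBS; cpd 4 pt, 1:5; 24 h, 37 deg C, 5% CO2; detection reagent 10 min RT; luminescence.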
# MmCpn inh = Inhibitors of TCP-1 ring complex (TRiC) of Methanococcus maripaludis (MmCpn): qHTS; Chaperonin Mm-Cpn (Methanococcus maripaludis); purified Mm-Cpn ATPase, ADP Transcreener TR-FRET; Potency, µM (top dose mostly 76.9 µM), for the others: top-dose activity, negative = inhibition, actives largely listed as inhibitors; 330,000 tested, 0.031% active; AID 504842, 2011; note: potency is the fitted concentration of half-maximal effect; % is set by controls: 0 for no effect and ±100 for the full control effect; nearly all actives have a fitted effect of over 80% in size
#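 Purified archaeal chaperonin (25 nM final) was preincubated with compound for 10 min at 37°C, then ATP (10 uM final) was added for 30 min at 37°C in Tris pH 7.4/KCl/MgCl2/DTT buffer. ADP was quantified by HTRF Transcreener TR-FRET.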
# Active calls of the source: *; ? = inconclusive; · = no result given; [ ] = remark or other dose. Unless noted, calls come from the whole dose curve; as a rule, active = well fitted curve in the direction sought with a large enough effect; inconclusive = small, poorly fitted or top-dose-only effect, or another doubt; inactive = no such curve, though single readings can be large; an effect the other way counts as inactive or inconclusive.
SMILES,ASM inhibitor,PINK1 modulator,ALOX12 inh,CCT chaperon mod,p53 reactivator,MmCpn inh
CN(C1=C(NC(=O)c2ccccc2)C(=O)c2ccccc2C1=O)C1CCS(=O)(=O)C1 (centres undefined),-9.9%,0.0%,?,-1.7,-16.7%,-1.5%
O=[S+]([O-])(NCC1CN(Cc2ccc3[nH]ccc3c2)CC12CN(c1ccccc1)C2)c1ccccc1 (centres undefined),·,·,35.5µM*,·,·,·
Cc1ccc(C)c(SCC(=O)OCC(=O)c2ccco2)c1,-1.1%,3.1%[38.3 µM],39.8µM*,-0.8,11.7%,-11.4%
COC[C@H]1NC(=O)CC[C@H]1C(=O)O,·,·,38.0%,·,·,·
O=C(CCN1CCN(c2ccccc2F)CC1)Nc1ccc(F)cc1,-1.1%,2.8%,11.2%,-2.3,·,0.0%
NC(=O)c1ccc[n+]([O-])c1,·,·,-30.0%,·,·,·
CN1CC(=O)N(c2ccccc2)Cc2c1ncnc2N1CCc2ccccc2C1,·,·,31.6µM*,·,·,·
OC(C#CCN1CCC(c2ccccc2)C1)(c1ccccc1)C1CCCCC1 (centres undefined),·,·,0.891µM*,·,·,·
Cc1ccc(C(=O)NNCC(=O)Nc2ccc(Cl)cc2F)cc1,-5.5%,2.4%,15.8µM*,-2.7,-3.7%,-0.5%
CCOc1ccc2c(c1)cc(C(=O)Nc1ccccc1OC)n2C,·,·,111.8%,·,·,·
O=C(/C=C/c1cccc(Cl)c1)NC1CCCC1,·,·,61.0%,·,·,·
CCn1c(SCc2nc3ccccc3nc2C)nnc1-c1cccs1,-1.8%,1.7%,-11.7%,-1.3,3.8%,-0.1%
S=c1[nH]nc(Nc2ccccc2Cl)s1,-4.0%,1.5%,31.6µM*,-21.0,1.2%,-7.0%
COc1cccc(Nc2cc(CN3CCC(C)(NC(C)=O)CC3)cc(OC)c2)c1,·,·,39.8µM*,·,·,·
O=S(c1ccccc1O)S(=O)c1ccccc1O (centres undefined),-2.9%,8.7%,2.24µM*,-0.9,·,·
Cc1cc(NC(=O)CSc2ccc3nnc(-c4cccc(F)c4)n3n2)no1,1.7%,0.1%[38.3 µM],44.7µM*,-0.3,-4.9%,-2.1%
CCCNC(=O)N[C@@H]1CCC[C@@H](C(=O)N(CC)CC)CC(=O)N(C)C1,·,·,39.8µM*,·,·,·
Cc1nn(-c2ccccc2)c2nc(N)c(C#N)c(-c3ccc(O)c(O)c3)c12,-2.4%,-1.3%,31.6µM*,-2.5,4.5%,1.9%
Cc1ccc(NC(=O)CN(C)C(=O)c2ccc(S(=O)(=O)Nc3ccc(Cl)cc3)cc2)cc1,·,·,7.94µM*,·,·,·
COc1ccc(C2(c3ccc(O)cc3O)CC(c3ccccc3Cl)NC(=S)N2)cc1 (centres undefined),8.4%,-0.3%,17.8µM*,0.1,-3.4%,3.0%
O=c1cc(-c2ccccc2)oc2c1ccc1ccccc12,·,·,0.0%,·,·,·
O=c1[nH]c(=O)n(C2CCCCCC2)c(O)c1C=NCc1ccc(F)cc1,-9.7%,0.0%,?,-26.7,-6.5%,0.8%
CC(=O)NC(c1ccccc1)c1cc(Cl)c2cccnc2c1O (centres undefined),0.4%,0.9%,-3.9%,-1.4,6.8%,-3.0%
O=C(COc1cc(F)cc(F)c1)NC1CCS(=O)(=O)C1 (centres undefined),·,·,2.6%,·,·,·
CCCCCCCCCCCCCCCC[n+]1ccc(C(N)=O)cc1,?,?,44.7µM*,-2.0,-4.5%,-0.2%
COc1ccc(OC)c(NC(=O)c2cc(S(=O)(=O)NCc3ccco3)ccc2F)c1,2.4%,4.2%[38.3 µM],-6.8%,-1.3,-15.6%,1.0%
Cc1cccc2cc3c(N)c(C(=O)N4CCOCC4)sc3nc12,-9.7%,0.8%,25.1µM*,-2.7,7.3%,-6.8%
